Records with an inconclusive call do not appear. Values without a mark were called inactive. Activity calls are given as the source filed them. The call rests on the fitted dose curve; in most records, active means well fitted inhibition curve with a large enough effect in the main read-out, with a control signal flat; inconclusive means small, poorly fitted or top-dose-only effect, or a change in a side signal; inactive means flat fitted curve, though single readings scatter.
Potency means the concentration at half of the fitted maximal effect.

The target in the assay is Neuropeptide S receptor (Homo sapiens) (UniProt Q6W5P4). Nature of the assay: Confirmation Concentration-Response Assay for Antagonists of the Neuropeptide S Receptor: cAMP Signal Transduction.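 On activity change, negative = inhibition: 0% = DMSO with NPS and full inhibition = wells lacking NPS.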 The note with it: CHO-NPSR cells, cAMP TR-FRET, antagonist mode; series mostly up to 22.3 µM; activity change, negative = inhibition: at the top concentration. An excerpt: NIH Chemical Genomics Center [NCGC] NIH Molecular Libraries Probe Production centers Network [MLPCN] MLPCN Grant: X01-DA026210-01 Assay Submitter (PI): Heilig, Markus Alexander NCGC Assay Overview: Neuropeptide S receptor (NPSR), previously known as GPR154, is a recently de-orphanized G protein coupled receptor. Its endogenous ligand is the 20 amino acids peptide Neuropeptide S (NPS). […] NPS and its receptor are found in various tissues. Specifically they are highly expressed in brain areas that have been implicated in modulation of arousal, stress and anxiety. Central administration of NPS in mice produces an unusual profile of activity by inducing wakefulness and arousal, while at the same time suppressing anxiety. Therefore, NPSR may represent a novel drug target for the treatment of sleep and anxiety disorders. To identify NPSR antagonists, we developed a cell-based cAMP assay. NPS can stimulate the production of cAMP in Chinese hamster ovary cells stably expressing NPS receptor. This change in intracellular cAMP level can be detected by a homogeneous LANCE cAMP assay based on the TR-FRET (time resolved fluorescence resonance energy transfer) between a europium-labeled cAMP tracer complex and a cAMP-specific antibody labeled with Alexa Fluor 647. The europium-labeled cAMP tracer complex is formed by the tight interaction between Biotin-cAMP (b-cAMP) and streptavidin labeled with Europium-W8044 chelate (Eu-SA). Light pulse at 320 nm excites the europium of the cAMP tracer and the energy emitted is transferred to the Alexa molecule bound to the cAMP antibody, generating a TR-FRET signal at 665 nm. Residual energy from the europium will produce a light at 620 nm. The native unlabeled cAMP from cell lysates competes with the europium-cAMP tracer for antibody binding and reversely reduces the emission signal of Alexa by interrupting FRET between the two labeled molecules. Both emission signals from the FRET donor (620 nm) and the acceptor (665 nm) can be detected by a plate reader in the TRF mode. Expression of result in fluorescence ratio (665 nm/620 nm) helps to normalize differences due to cell density and reagent dispensing. This assay was successfully optimized to a 1536-well plate format. Select compounds from the primary screen (AID 1461) were chosen for confirmation based on potency, efficacy, SAR, and activity across other assays in PubChem and at NCGC. Other compounds are analogs of active compounds from the primary sceen.
Neuropeptide S receptor (Homo sapiens), sequence (Q6W5P4 whole entry, looked up): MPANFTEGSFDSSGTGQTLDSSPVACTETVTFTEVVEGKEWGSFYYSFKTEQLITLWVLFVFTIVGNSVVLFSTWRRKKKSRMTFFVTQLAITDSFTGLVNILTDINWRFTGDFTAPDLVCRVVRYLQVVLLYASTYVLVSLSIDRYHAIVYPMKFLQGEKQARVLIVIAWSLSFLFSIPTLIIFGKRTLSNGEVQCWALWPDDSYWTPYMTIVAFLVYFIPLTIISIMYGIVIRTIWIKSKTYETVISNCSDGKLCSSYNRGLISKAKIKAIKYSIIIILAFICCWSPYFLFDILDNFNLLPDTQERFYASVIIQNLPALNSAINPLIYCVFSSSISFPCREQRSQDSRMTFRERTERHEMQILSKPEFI
NCGC Assay Protocol Summary: A Chinese hamster ovary (CHO) cell line stably expressing the NPS receptor (CHO-NPSR) was obtained from Dr. Heilig lab at NIAAA and maintained in F-12 Kaighn's media (Invitrogen, Carlsbad, CA, 21127) supplemented with 10 % FBS, 100 units/ml penicillin, 100 ug/ml streptomycin and 250 ug/ml geneticin at 37C, 5% CO2 in a humidified atmosphere. Before the assay, aliquots of cells were frozen and stored at -135C. The assay was performed in 1536-well format. Data are reported for both the ratio of the two emission wavelengths, and also for the component 'donor' channel, Em2=620. […] IC50 values were determined from concentration-response data modeled with the standard Hill equation. NPS 1536-well assay protocol: (1) Fresh or frozen CHO-NPSR cells were suspended in F-12 Kaighn's media supplemented with 10 % FBS, 100 units/ml penicillin and 100 ug/ml streptomycin. Cells were plated at 4 ul/well (1200 cells) to white, tissue culture treated 1536-well plates, and then cultured at 37C, 5 % CO2 for 16 to 30 hours. (2) Add 23 nl/well of compound in DMSO solution. The final titration for each compound was between 0.6 nM and 46 uM. (3) Add 1 ul of stimulation reagent (1X HBSS buffer, 5 mM HEPES, 0.1% BSA, 500 uM RO-201724 (Sigma-Aldrich, B8279), 1.5% Alexa 647-labeled anti-cAMP antibody (from Perkin Elmer), 100 nM NPS) (4) Incubation at 37C, 5 % CO2 for 60 min. (5) Add 1 ul/well detection reagent. […]
Background: TR-FRET usually uses a lanthanide donor and a delayed reading to cut background.
In the case of `C=C(C=O)CC1CC(O)[C@]2(C)OC3CC4OC5C[C@]6(C)O[C@]7(C)CCC8OC9C[C@]%10(C)OC%11C(C)=CC(=O)OC%11CC%10OC9C[C@@H](C)C8OC7CC6O[C@]5(C)CC5OC5C4OC3CC2O1` (stereo partly specified), the “activity change, negative = inhibition” value was -10.3%.

Consider `Cc1cccc(N2C(=O)NC(=O)/C(=C\c3cnn(-c4ccccc4)c3)C2=O)c1`, for which the Potency is 10 µM (active).

For `CC(=O)Nc1cc([As](=O)(O)O)ccc1O`, the “activity change, negative = inhibition” value is -4.93%.

As for `C=CCN1C(=O)/C(=C/c2cccs2)C(=O)NC1=S`, the Potency is 11.2 µM (active).

Turning to `CCOC(=O)c1c(-n2c(C)cc(C=C3C(=O)NC(=S)NC3=O)c2C)sc2c1CCCC2`, the Potency is 10 µM (active).

In the case of `Cn1ncnc2c(=O)n(C)c(=O)nc1-2`, the “activity change, negative = inhibition” value is -1.28%.

As to `CN(C)C(=S)SSC(=S)N(C)C`, the “activity change, negative = inhibition” value was -2.55%.

For `Cc1c(P(=S)(c2ccccc2)c2ccccc2)[n+]2ccccc2n1C`, the Potency is 1.12 µM (active).

For `C[C@H]1CCCC(=O)CCCCCc2cc(O)cc(O)c2C(=O)O1`, the “activity change, negative = inhibition” value was -3.65%.

For the molecule `Cc1cc(C=C2C(=O)NC(=S)NC2=O)c(C)n1-c1ccc2c(c1)OCO2`, the Potency is 12.6 µM (active).

On to `C=C1C(=O)O[C@@H]2C[C@@H](C)[C@@H]3C=CC(=O)[C@@]3(C)[C@@H](OC(=O)CC(=O)O[C@H]3[C@@H]4C(=C)C(=O)O[C@@H]4C[C@@H](C)[C@@H]4C=CC(=O)[C@]43C)[C@H]12`, for which the Potency is 1 µM (active).

The record behind these values is PubChem BioAssay AID1491 (National Center for Advancing Translational Sciences (NCATS), 2009).
